Measured values published in PubChem BioAssay AID1159580 (chemical genetic matrix, 2015).
About 2,000 (36%) of roughly 5,500 compounds were called active. Inconclusive results (about 18%) are left out. Rule as the data show it: active = normalized growth mostly below about 0.91 (no sharp cut-off); inconclusive = no clear call, values can overlap the other calls; inactive = mostly above about 0.92. The list shows a part of the results.

Assay: chemical genetic growth profiling, strain panel (AID 1159580);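 also: tested at 20 µM; growth read once vehicle control cultures reached saturation at 30 °C; 1 = growth at the plate median or of vehicle wells; lower values mean less growth of the strain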
Details: growth OD

Measured: normalized growth

CCCCCCCCCCCCCCCC[N+](C)(C)C
active: S. cerevisiae deletion strains, locus YJR075W, strain HOC1, active compounds read low 0.0608 | S. cerevisiae deletion strains, locus YKL009W, strain mrt4, active compounds read low 0.126 | S. cerevisiae deletion strains, locus YKL068W, active compounds read low 0.057 | S. cerevisiae deletion strains, locus YKL085W, strain MDH1 (second series), active compounds read low 0.0537 | S. cerevisiae deletion strains, locus YKL085W, strain MDH1, active compounds read low 0.0537 | S. cerevisiae deletion strains, locus YKL160W, strain elf1, active compounds read low 0.0583 | S. cerevisiae deletion strains, locus YKL190W, strain CNB1, active compounds read low 0.0478 | S. cerevisiae deletion strains, locus YKR001C, strain vps1, active compounds read low 0.0609 | S. cerevisiae deletion strains, locus YKR026C, strain gcn3, active compounds read low 0.0627 | S. cerevisiae deletion strains, locus YKR091W, strain srl3, active compounds read low 0.0569 | S. cerevisiae deletion strains, locus YLL001W, strain dnm1, active compounds read low 0.0599 | S. cerevisiae deletion strains, locus YLL026W, active compounds read low 0.0546 | S. cerevisiae deletion strains, locus YLL041C, strain sdh2, active compounds read low 0.0568 | S. cerevisiae deletion strains, locus YLR027C, strain aat2, active compounds read low 0.0555 | S. cerevisiae deletion strains, locus YLR039C, strain RIC1, active compounds read low 0.0825 | S. cerevisiae deletion strains, locus YLR058C, strain SHM2, active compounds read low 0.0453 | S. cerevisiae deletion strains, locus YLR102C, strain apc9, active compounds read low 0.0605 | S. cerevisiae deletion strains, locus YLR113W, strain HOG1, active compounds read low 0.113 | S. cerevisiae deletion strains, locus YLR221C, strain rsa3, active compounds read low 0.0541 | S. cerevisiae deletion strains, locus YLR258W, strain gsy2, active compounds read low 0.0561 | S. cerevisiae deletion strains, locus YLR262C, strain YPT6 (second series), active compounds read low 0.0788 | S. cerevisiae deletion strains, locus YLR262C, strain YPT6, active compounds read low 0.0977 | S. cerevisiae deletion strains, locus YLR268W, strain sec22, active compounds read low 0.0658 | S. cerevisiae deletion strains, locus YLR320W, strain mms22, active compounds read low 0.0733 | S. cerevisiae deletion strains, locus YLR330W, strain CHS5, active compounds read low 0.0514 | S. cerevisiae deletion strains, locus YLR342W, strain FKS1 (second series), active compounds read low 0.0636 | S. cerevisiae deletion strains, locus YLR342W, strain FKS1, active compounds read low 0.0598 | S. cerevisiae deletion strains, locus YLR357W, strain rsc2, active compounds read low 0.103 | S. cerevisiae deletion strains, locus YLR370C, strain arc18, active compounds read low 0.061 | S. cerevisiae deletion strains, locus YLR371W, strain rom2, active compounds read low 0.0606 | S. cerevisiae deletion strains, locus YLR384C, strain iki3, active compounds read low 0.0599 | S. cerevisiae deletion strains, locus YLR418C, strain cdc73, active compounds read low 0.0891 | S. cerevisiae deletion strains, locus YML016C, strain PPZ1, active compounds read low 0.0596 | S. cerevisiae deletion strains, locus YML032C, strain rad52, active compounds read low 0.0653 | S. cerevisiae deletion strains, locus YML120C, strain ndi1, active compounds read low 0.0558 | S. cerevisiae deletion strains, locus YML124C, strain tub3, active compounds read low 0.0593 | S. cerevisiae deletion strains, locus YMR058W, strain fet3, active compounds read low 0.0569 | S. cerevisiae deletion strains, locus YMR078C, strain ctf18, active compounds read low 0.0689 | S. cerevisiae deletion strains, locus YMR125W, strain sto1, active compounds read low 0.0643 | S. cerevisiae deletion strains, locus YMR129W, active compounds read low 0.0561 | S. cerevisiae deletion strains, locus YMR205C, strain PFK2, active compounds read low 0.0755 | S. cerevisiae deletion strains, locus YMR223W, strain ubp8, active compounds read low 0.0626 | S. cerevisiae deletion strains, locus YMR231W, strain pep5, active compounds read low 0.0651 | S. cerevisiae deletion strains, locus YMR263W, strain SAP30, active compounds read low 0.0582 | S. cerevisiae deletion strains, locus YMR307W, strain GAS1, active compounds read low 0.119 | S. cerevisiae deletion strains, locus YNL067W, strain RPL9B, active compounds read low 0.0498 | S. cerevisiae deletion strains, locus YNL071W, strain lat1, active compounds read low 0.0578 | S. cerevisiae deletion strains, locus YNL128W, strain TEP1, active compounds read low 0.0627 | S. cerevisiae deletion strains, locus YNL153C, strain GIM3, active compounds read low 0.0486 | S. cerevisiae deletion strains, locus YNL183C, strain NPR1, active compounds read low -0.00175 | S. cerevisiae deletion strains, locus YNL209W, strain ssb2, active compounds read low 0.0612 | S. cerevisiae deletion strains, locus YNL233W, strain BNI4, active compounds read low 0.053 | S. cerevisiae deletion strains, locus YNL248C, strain rpa49, active compounds read low 0.0567 | S. cerevisiae deletion strains, locus YNL250W, strain rad50, active compounds read low 0.0666 | S. cerevisiae deletion strains, locus YNL271C, strain bni1, active compounds read low 0.0608 | S. cerevisiae deletion strains, locus YNL298W, strain CLA4, active compounds read low 0.0592 | S. cerevisiae deletion strains, locus YNL307C, strain MCK1, active compounds read low 0.0664 | S. cerevisiae deletion strains, locus YNL322C, strain KRE1 (second series), active compounds read low 0.0599 | S. cerevisiae deletion strains, locus YNL322C, strain KRE1, active compounds read low 0.0495 | S. cerevisiae deletion strains, locus YNR049C, strain mso1, active compounds read low 0.0575 | S. cerevisiae deletion strains, locus YNR052C, strain pop2, active compounds read low 0.0593 | S. cerevisiae deletion strains, locus YOL006C, strain TOP1, active compounds read low 0.0794 | S. cerevisiae deletion strains, locus YOL012C, strain htz1 0.179 | S. cerevisiae deletion strains, locus YOL147C, strain pex11, active compounds read low 0.0577 | S. cerevisiae deletion strains, locus YOR001W, strain rrp6, active compounds read low 0.0595 | S. cerevisiae deletion strains, locus YOR061W, strain CKA2, active compounds read low 0.0395 | S. cerevisiae deletion strains, locus YOR069W, strain VPS5, active compounds read low 0.0494 | S. cerevisiae deletion strains, locus YOR070C, strain gyp1, active compounds read low 0.0582 | S. cerevisiae deletion strains, locus YOR080W, strain dia2, active compounds read low 0.0639 | S. cerevisiae deletion strains, locus YOR083W, strain WHI5, active compounds read low 0.0574 | S. cerevisiae deletion strains, locus YOR106W, strain vam3, active compounds read low 0.0616 | S. cerevisiae deletion strains, locus YOR136W, strain idh2, active compounds read low 0.0711 | S. cerevisiae deletion strains, locus YOR144C, strain elg1, active compounds read low 0.0571 | S. cerevisiae deletion strains, locus YOR184W, strain ser1, active compounds read low 0.0671 | S. cerevisiae deletion strains, locus YOR231W, strain MKK1, active compounds read low 0.0937 | S. cerevisiae deletion strains, locus YOR265W, strain rbl2, active compounds read low 0.0534 | S. cerevisiae deletion strains, locus YOR270C, strain vph1, active compounds read low 0.0651 | S. cerevisiae deletion strains, locus YOR290C, strain snf2, active compounds read low 0.0594 | S. cerevisiae deletion strains, locus YOR316C, strain cot1, active compounds read low 0.0575 | S. cerevisiae deletion strains, locus YPL051W, strain arl3, active compounds read low 0.0558 | S. cerevisiae deletion strains, locus YPL055C, strain LGE1, active compounds read low 0.0731 | S. cerevisiae deletion strains, locus YPL078C, strain atp4, active compounds read low 0.0629 | S. cerevisiae deletion strains, locus YPL106C, strain sse1, active compounds read low 0.0805 | S. cerevisiae deletion strains, locus YPL240C, strain hsp82, active compounds read low 0.0545 | S. cerevisiae deletion strains, locus YPL241C, strain CIN2, active compounds read low 0.0519 | S. cerevisiae deletion strains, locus YPL256C, strain CLN2, active compounds read low 0.107 | S. cerevisiae deletion strains, locus YPR119W, strain clb2, active compounds read low 0.0613 | S. cerevisiae deletion strains, locus YPR141C, strain kar3, active compounds read low 0.0706 | S. cerevisiae deletion strains, locus YPR163C, strain tif3, active compounds read low 0.0686 | S. cerevisiae deletion strains, locus YPR167C, strain met16, active compounds read low 0.0617 | S. cerevisiae deletion strains, strain wtn01, active compounds read low 0.0595 | S. cerevisiae strains, strain wild type, active compounds read low 0.0507
